Experimental data reported in the supplement of paper PMC10681739.

biological target: T1, ETS1 (UniProt P14921); test: ETS1 binding intensity (PBM fluorescence), ETS1 alone (arbitrary fluorescence units); higher = stronger binding; conditions: ETS1 concentration 1 nM; RUNX1 concentration 0 nM
T1 sequence: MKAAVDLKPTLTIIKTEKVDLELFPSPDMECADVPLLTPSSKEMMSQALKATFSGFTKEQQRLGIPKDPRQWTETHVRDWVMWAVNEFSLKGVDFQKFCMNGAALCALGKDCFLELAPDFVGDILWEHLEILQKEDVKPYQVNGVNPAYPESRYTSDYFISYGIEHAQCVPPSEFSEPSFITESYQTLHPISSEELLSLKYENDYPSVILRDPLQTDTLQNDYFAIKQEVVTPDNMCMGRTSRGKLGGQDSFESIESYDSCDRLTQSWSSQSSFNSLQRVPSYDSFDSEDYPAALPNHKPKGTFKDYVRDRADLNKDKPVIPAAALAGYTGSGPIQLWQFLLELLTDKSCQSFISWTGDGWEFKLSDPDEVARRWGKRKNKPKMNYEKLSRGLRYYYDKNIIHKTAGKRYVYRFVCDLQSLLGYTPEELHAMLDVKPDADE

Sequence | ETS1 binding intensity
CCTCGGTTCGGAAACGGCGAAAGCAAACCGCAAGGA | 478
CGAAAGTGACCGGAAGTAACCGCCGGGCCAAGATGG | 17800
TGCTTTTCAGGTGCAGGAAGTGGTTTGCCTTTGCCC | 7810
AGAAGCTGCAGTCCCGGAAGCGGTTTTAGGGGGCCG | 4220
CTCTGCTTCCTGTCTTTGAATGCCTCTGTGGTTTTC | 675
GATGAAAGAGGAAGTTCTCAAACCACCTTGCCAGTG | 1170
GGGAGGTCACATCCTGCCCGCGGTCTCAGAAAAGCT | 821
GGCTTCCGCCTGCCGAGCGGCCCCGGACCGCAGGCC | 343
GCTGATAAAACAGGATGTGGTAAAGAAGCCGGCCAA | 5160
TTTTGCCCAACAGGATGTGGTTTCTAAAGCAGACGG | 6620
AACCTGCAGACTTCCTGCCATGTGACCACAGGGTCT | 901
ACCTCAGGTACCGGAAGACCACAATTCCCAGGAGTC | 2950
GGCTGTGCTTCAGGATGTGGTAATGCTTGGGAGGCG | 990
CTGAAGAGGAAATGTATTCCTCATGTTGTGGTTGGC | 742
TACTAGTTTGGGGCATCCTGTGGTATAGGGGAAGCA | 4100
AAACTACACCTCAGAGGATGTGGTTCCTTCTCTCAT | 1130
AGCGTTTCCTGCCTGTCTGGGGCTGACAAACCACAA | 623
AAAGAGGAAATCACGTACCCGAAAACCACATGCACA | 530
CAAGCACATTACGGAAGAGGCTGACCGCAAATACGA | 595

biological target: T1, ETS1; test: ETS1 binding intensity (PBM fluorescence) in presence of RUNX1, normalised to ETS1-only experiment (arbitrary fluorescence units); higher = stronger binding; conditions: ETS1 concentration 1 nM; RUNX1 concentration 25 nM

Sequence | ETS1 binding intensity
CAACTGACCGGACAGAACACAGCCACAAAACACGAG | 507
TTGCACACGTGGGCGGGAAGTGGTTAAGCGGCCTCA | 4280
GCCACATATTTCCTGTGACAACCCTGTGGTGTGGCT | 723
CTCCTGTTCCGGCTCAAAGGGAAACCGCTGCTTTTC | 907
GCCCACCCGCTTCCGGTTGTGGGCCCCGCCCGCCGA | 7350
AAGGCGGAGGAAGGGAAAATTGTGGTTGGGCAGAGG | 742
TGCATGCAACAGGAAGTGGGGTGTGGTTTGTTCTGG | 39100
CGAAGCCGGAAATGCTGAGTGTGCGGGGCCGAACGT | 4980
CTCGCGATTCCTCTTCCGCTGCGGTCTCCTTAACAC | 841
GTTCTTCCACGTCCGCGTTACCCACAACGGCAGTGG | 606
CCCGGAGGACGTCCGGCCTCTGTGAGCCGCAACCTT | 561
CGGGCGAGCGCAGGATGCGGTTGTCGAACGCGCGGC | 1050
TTCTGCTACATCCTGCCCACTCCCTGTGGCTTCCAC | 1060
CTTTTCCATGCAGGAAGTGGTTTTTAGAGTGTAGAG | 20100
TGTGTAACTTCCTGGCTTTGGTGGTTTCCCCCTCCT | 1390
CCTGTTTCCTGCCATCTGCCCTTCCTTTGTGGTCAA | 1260
GACCGAGAGGAAGCAGCAAGGATCCTGCGGTTCCAG | 1990
GGAGGGGCTGGCCGGAAGTGAACCGCAGAGCACGCT | 33500
AGGTACCAGGCCCGGAAACCACGGAAAGGGGAACTT | 5500
ACCAGAAGCACTGCAGGATGTGGTATCAAGACGCCT | 6680

Sequence | ETS1 binding intensity
GTGGCCTCTTCAACAGGAAACCACAATATTTTTGTT | 10500
CCTCGGTTCGGAAACGGCGAAAGCAAACCGCAAGGA | 3890
CGAAAGTGACCGGAAGTAACCGCCGGGCCAAGATGG | 18200
TGCTTTTCAGGTGCAGGAAGTGGTTTGCCTTTGCCC | 11000
AGAAGCTGCAGTCCCGGAAGCGGTTTTAGGGGGCCG | 10100
CTCTGCTTCCTGTCTTTGAATGCCTCTGTGGTTTTC | 2540
GATGAAAGAGGAAGTTCTCAAACCACCTTGCCAGTG | 1490
GGGAGGTCACATCCTGCCCGCGGTCTCAGAAAAGCT | 989
GGCTTCCGCCTGCCGAGCGGCCCCGGACCGCAGGCC | 768
GCTGATAAAACAGGATGTGGTAAAGAAGCCGGCCAA | 18000
TTTTGCCCAACAGGATGTGGTTTCTAAAGCAGACGG | 31600
AACCTGCAGACTTCCTGCCATGTGACCACAGGGTCT | 3140
ACCTCAGGTACCGGAAGACCACAATTCCCAGGAGTC | 4740
GGCTGTGCTTCAGGATGTGGTAATGCTTGGGAGGCG | 4180
CTGAAGAGGAAATGTATTCCTCATGTTGTGGTTGGC | 1980
TACTAGTTTGGGGCATCCTGTGGTATAGGGGAAGCA | 4560
AAACTACACCTCAGAGGATGTGGTTCCTTCTCTCAT | 1730
AGCGTTTCCTGCCTGTCTGGGGCTGACAAACCACAA | 492
AAAGAGGAAATCACGTACCCGAAAACCACATGCACA | 1370
CAAGCACATTACGGAAGAGGCTGACCGCAAATACGA | 6680
